PI5P4K alpha inh = blocks human PI5P4K alpha kinase activity. P48426. PI5P4Kalpha enzyme, ADP-Glo luminescence, 60 min; hits give low values. max response, %. 330,000 tested, 1.2% active. AID 652105; active means max response of -50% or lower; inconclusive means between -30% and -50%; inactive means -30% or higher; further: value at the top dose of about 77 µM; on the % scale 0 is the no-effect control and ±100 the full control effect
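Luminescence from ADP-Glo served as readout of PI5P4Kalpha activity in a qHTS format. Reaction: enzyme, substrate, compound, ATP at 5 microM final, 60 min at RT.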
Pol eta inh = inhibitors of human DNA polymerase eta | Q9Y253 | recombinant Pol eta, fluorescent DNA replication assay | 390,000 tested, 1.2% active | Potency, µM (top dose mostly 114 µM), for the others: at the top dose activity change, negative = inhibition, actives largely listed as inhibitors; further: potency means the concentration at half of the fitted maximal effect; on the % scale 0 is the no-effect control and ±100 the full control effect
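Pol eta at 10 nM preincubated with compounds 15 min at room temperature; reaction started with fluorescent substrate (50 nM final) and read kinetically at 0 and 10 min.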
WRN helicase inh = blocks human WRN helicase | Potency, µM (highest dose often 114 µM), without a hit: at the highest dose activity change, negative = inhibition, most hits filed as inhibitors | AID 651768 | WRN helicase unwinding, fluorescent forked duplex, kinetic | Q14191 | 360,000 tested, 0.46% active; further: potency means the concentration at half of the fitted maximal effect; on the % scale 0 is the no-effect control and ±100 the full control effect; nearly all actives have a fitted effect of over 55% in size
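Primary qHTS, 1536-well format. 20 nM WRN + compound, 15 min RT; start with 100 nM forked fluorophore/quencher duplex, 2 mM ATP (final); kinetic read ex 525/em 598 nm.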
Pol iota inh = DNA polymerase iota (human) inhibition | 390,000 tested, 1% active | Pol iota fluorescent replication assay, 10 min | Potency, µM (highest dose often 115 µM), without a hit: top-dose activity, negative = inhibition, actives largely listed as inhibitors; further: potency means the concentration at half of the fitted maximal effect
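Fluorescent replication assay read twice, at 0 min and 10 min after adding 50 nM (final) substrate. Enzyme (10 nM) and compounds were first incubated 15 min at room temperature; enzyme-free buffer wells were negative controls.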
POLB inh = inhibitors of human DNA polymerase beta; Pol beta primer extension/strand displacement, fluorescence kinetic; Potency, µM (doses to about 114 µM), for the others: at the top dose activity change, negative = inhibition, actives largely listed as inhibitors; 340,000 tested, 1.3% active; AID 485314; further: potency means the concentration at half of the fitted maximal effect; on the % scale 0 is the no-effect control and ±100 the full control effect
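Human Pol beta at 10 nM; strand-displacement substrate 50 nM final. Compound exposure 15 min at room temperature before start, reaction 10 min at room temperature.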
POLK inh = DNA polymerase kappa (human) inhibition | purified Pol kappa, fluorescent DNA synthesis assay, 10 min | Potency, µM (doses to about 107 µM), without a hit: at the top dose activity, negative = inhibition, usual class: inhibitors | 400,000 tested, 0.53% active | AID 588579; further: potency means the concentration at half of the fitted maximal effect; on the % scale 0 is the no-effect control and ±100 the full control effect
Target sequence (Q9UBT6 whole entry, looked up): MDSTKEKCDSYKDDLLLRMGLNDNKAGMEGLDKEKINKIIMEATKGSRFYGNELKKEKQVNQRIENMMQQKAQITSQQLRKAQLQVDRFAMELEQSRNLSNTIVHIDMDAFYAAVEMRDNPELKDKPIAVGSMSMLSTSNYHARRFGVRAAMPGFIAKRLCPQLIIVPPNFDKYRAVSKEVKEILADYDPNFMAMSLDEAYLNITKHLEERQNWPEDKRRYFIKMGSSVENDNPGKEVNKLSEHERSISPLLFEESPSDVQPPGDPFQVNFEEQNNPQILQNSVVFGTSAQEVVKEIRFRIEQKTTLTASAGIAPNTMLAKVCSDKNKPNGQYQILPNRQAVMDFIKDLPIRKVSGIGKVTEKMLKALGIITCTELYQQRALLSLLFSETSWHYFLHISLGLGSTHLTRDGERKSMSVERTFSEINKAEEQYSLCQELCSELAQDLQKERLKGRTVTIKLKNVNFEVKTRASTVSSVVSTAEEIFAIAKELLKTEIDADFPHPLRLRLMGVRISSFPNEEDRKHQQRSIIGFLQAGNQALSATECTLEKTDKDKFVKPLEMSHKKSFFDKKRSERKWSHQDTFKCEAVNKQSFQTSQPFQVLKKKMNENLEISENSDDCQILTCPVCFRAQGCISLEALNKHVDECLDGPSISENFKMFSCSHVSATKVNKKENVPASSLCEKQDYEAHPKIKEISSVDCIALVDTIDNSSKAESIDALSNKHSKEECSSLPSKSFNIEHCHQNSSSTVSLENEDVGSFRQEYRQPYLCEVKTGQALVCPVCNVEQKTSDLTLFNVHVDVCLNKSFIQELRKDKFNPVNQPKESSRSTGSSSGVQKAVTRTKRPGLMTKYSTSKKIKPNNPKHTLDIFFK
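First, compounds were pin-transferred onto 10 nM Pol kappa. After 15 min at room temperature, substrate was added to 50 nM final. Fluorescence was then measured kinetically at 0 and 10 min.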
* = called active by the depositor; ? = inconclusive; . = not tested or not shown; [ ] = remark or other dose. Shown are actives, neighbours in structure and some others; about 2.8% of the full set was active somewhere. Unless noted, the call rests on the fitted dose curve; in most records, active means well fitted curve in the direction sought with a large enough effect; inconclusive means small, poorly fitted or top-dose-only effect, or another doubt; inactive means no such curve, though single readings can be large; an effect the other way counts as inactive or inconclusive.

SMILES	PI5P4K alpha inh	Pol eta inh	WRN helicase inh	Pol iota inh	POLB inh	POLK inh
CN1CCN(C2=C(Cl)C(=O)C(c3cnc(N4CCCCC4)s3)=C(Cl)C2=O)CC1	-89.0*	?	?	?	-22.0%	-23.1%
COc1ccc(/C=C2/SC(=S)N(NS(=O)(=O)c3ccc(C)cc3)C2=O)cc1	?	79.4µM*	-12.6%[11.6 µM]	?	?	-15.4%
CCOc1cc(/C=C2\C(=O)N(Cc3ccc(C)cc3)C(C)=C2C(=O)OC)ccc1O	3.5	-7.4%	79.4µM*	-1.5%	-1.4%	-11.9%
COc1ccc(C=O)cc1COc1ccc(F)cc1F	-27.9	?	-7.7%	?	17.8µM*	-23.5%
COC(=O)c1c(NC(=O)COC(=O)[C@@H](NS(=O)(=O)c2ccc(C)cc2)C(C)C)sc2c1CCC2	-7.8	-8.6%	?	26.7%	15.7%	-21.7%
COC(=O)c1ccc(NC(=O)c2ccccc2OCC(=O)Nc2ccc(Br)cc2)cc1	.	.	.	-3.1%	.	6.9%
COc1ccc(NC(=O)N(C)C[C@H]2Oc3c(NS(=O)(=O)c4cccs4)cccc3C(=O)N([C@@H](C)CO)C[C@@H]2C)cc1	1.9	-24.3%	1.1%	9.8%	.	7.1%
CC(C)Cc1ccc(C(C)NC(=O)Cc2ccc(S(=O)(=O)N3CCOCC3)s2)cc1 (centres undefined)	2.8	-16.0%	-9.9%	15.3%	.	-16.5%
COCCN1C=C2C(=O)C(C)(OC(=O)CCC(=O)OC)C(=O)C(Br)=C2C=C1c1ccc(OC)cc1 (centres undefined)	-23.4	?	2.3%	?	.	-19.9%
Cc1ccc(-c2cc(-c3ccccc3Cl)c(C#N)c(N)n2)o1	?	4.3%	-26.4%	?	-5.2%	1.5%
Oc1cccc(Nc2nc(O)c(/C=C3\C=Nc4ccccc43)s2)c1	-101.6*	?	?	?	?	-18.6%
COc1ccc(Cn2c(SCc3ccc(C(=O)NCc4ccc(C)cc4)cc3)nc3cccnc32)cc1	.	-4.8%	.	79.4µM*	13.3%	-36.2%
c1ccc(-c2nc3nonc3c3nc4ccccc4n23)cc1	.	-2.2%	-23.0%	22.6%	44.7µM*	-3.1%
CC(C)(O)c1ccc2c(c1)CCC1C(C)(C(=O)O)CCCC21C (centres undefined)	-16.5	?	-10.7%	?	39.8µM*	-38.6%
COC(=O)c1ccc(OC(=O)CCc2cc(OC)c(OC)c(OC)c2)cc1	-3.4	-5.3%	-2.0%	-0.5%	-10.8%	-13.8%
COc1ccc(Br)cc1/C=C/C(=O)Nc1ccc2ccccc2c1	1.7	-21.8%	5.3%	24.5%	18.2%	-0.5%
Cc1ccccc1NC(=O)CCS(=O)(=O)c1ccc(Br)s1	-17.5	?	-21.1%	?	35.5µM*	?
Cc1cc(Br)ccc1SCC(=O)OC/C(O)=C(\C#N)c1nc2ccccc2[nH]1	-7.9	-10.7%	4.4%	33.5%	3.2%	0.6%
O=C(Nc1nc2c(s1)CCCC2)c1ccc(Br)s1	.	-8.7%	-19.4%	79.4µM*	-1.1%	-6.3%
O=C(/C=C/c1ccco1)NC(=S)Nc1cccc(-c2nc3ccccc3o2)c1	-64.4*	31.6µM*	50.1µM*	?	28.2µM*	79.4µM*
Cc1ccc(C(=O)c2c(C)oc3c2C(=O)C(=O)c2ccccc2-3)cc1	-12.8	44.7µM*	-35.2%	-45.3%	-25.3%	-4.5%
c1coc(CNc2nc(-c3cccs3)cs2)c1	1.7	-21.5%	-9.1%	173.0%	20µM*	-8.2%
COc1cc(NC(=O)[C@@H]2O[C@H](CO)[C@@H](O)[C@H]2O)cc(OC)c1OC	-2.7	.	-4.8%	.	.	.
C(=C\n1nnc2ccccc21)/c1ccc[nH]1	-76.8*	50.1µM*	?	?	.	25.1µM*
C[C@H](NC(=O)CNC(=O)[C@@H](NC(=O)[C@H](Cc1ccccc1)NC(=O)CNC(=O)CNC(=O)[C@@H](N)Cc1ccccc1)[C@@H](C)O)C(=O)N[C@@H](CCCN=C(N)N)C(=O)N[C@@H](CCCCN)C(=O)N[C@@H](CO)C(=O)N[C@@H](C)C(=O)N[C@@H](CCCN=C(N)N)C(=O)N[C@H](CN)CCCCN	.	.	.	.	.	5.4%[19.4 µM]
SMILES	PI5P4K alpha inh	Pol eta inh	WRN helicase inh	Pol iota inh	POLB inh	POLK inh
Cc1cccc(C(=O)Nc2nc3c(s2)CCCC3)c1	.	-14.1%	.	22.8%	-21.2%	-5.3%
O=c1[nH]n2c(=O)c3c([nH]c2c1N=Nc1cccc(Cl)c1)CCC3	-57.7*	20µM*	?	20µM*	8.91µM*	89.1µM*
Cc1cc(C)c2nc(-c3ccccn3)cc(C(=O)Nn3cnnc3)c2c1	-24.5	-20.8%	-4.3%	83.8%	15.2%	-14.4%
COc1ccc(Cn2cc3c(-c4ccc(F)cc4)nnc-3c3cc(OC)c(OC)cc32)cc1	-7.5	-14.2%	39.6%	-12.5%	79.4µM*	-3.5%
Cc1ccccc1/C=N/Nc1nc2ccccc2[nH]1	3.6	0.5%	-10.6%	12.7%	-0.3%	-11.7%
COc1ccc(S(=O)(=O)N2CCCCC2)cc1C(=O)Nc1cc(C)on1	-4.9	-8.8%	8.9%	20.8%	98.3%	12.0%
Cc1ccccc1C(=O)NCC(=O)OC(C)C(=O)Nc1cccc(S(=O)(=O)N2CCOCC2)c1 (centres undefined)	2.2	-21.9%	-2.3%	12.9%	.	4.8%
CCCCC(=O)Nc1sc2c(c1-c1nc3ccccc3s1)CCN(C(C)=O)C2	.	.	.	.	-1.5%	.
O=C(CCl)Nc1nc(-c2ccco2)c(-c2ccco2)s1	-18.2	12.6µM*	-5.9%[11.6 µM]	?	?	-31.9%
Cc1cc(-c2ccc(N=Nc3ccc4c(S(=O)(=O)O)cc(S(=O)(=O)O)c(N)c4c3O)c(C)c2)ccc1N=Nc1ccc2c(S(=O)(=O)O)cc(S(=O)(=O)O)c(N)c2c1O	.	.	.	.	.	1.26µM*
CC(CC1C(C#N)=C(N)SC(N)=C1C#N)c1ccccc1 (centres undefined)	-66.6*	-11.9%	-20.2%	15.1%	0.0%	-25.1%
NC(N)=N/N=C/c1ccc(OCc2ccccc2)c(OCc2ccccc2)c1	-3.6	-21.8%	-2.4%	36.6%	79.4µM*	-14.7%
COc1ccc(/C=C2/SC(=O)N(CCC(=O)Nc3ccc(S(=O)(=O)Nc4nccs4)cc3)C2=O)cc1	?	31.6µM*	?	?	22.4µM*	-12.0%
O=C1C=C(C2OC(CO)C(O)C2O)C(=O)N1 (centres undefined)	-53.7*	-3.3%	-4.6%	8.5%	.	10.0%
COc1ccc(/C=C/c2ccccc2)cc1C1C2C=CCCC2(C)C(=O)N1Cc1ccccc1 (centres undefined)	.	.	.	2.8%	.	-0.2%
CCCc1ccc(O)c(N=Cc2cc(Br)cc(OCC)c2O)c1	-27.9	-11.3%	?	?	20µM*	-24.0%
COc1ccc(/C=C(\C#N)c2nc(-c3cc(Cl)ccc3OC)cs2)cc1	.	-10.5%	.	-14.6%	9.1%	-11.9%
CCOC(=O)CSc1nc(N)c(C#N)c(-c2ccc(OC)cc2)c1C#N	-64.5*	3.8%	6.2%	32.8%	0.9%	-6.5%
Cn1c(=O)c2c(nc(SCC(=O)NCc3ccc4c(c3)OCO4)n2Cc2ccc(Cl)cc2)n(C)c1=O	.	89.1µM*	-11.5%	?	-17.4%	-43.5%
CCOc1ccc(CN2CCN(c3ncnc4scc(-c5ccccc5)c34)CC2)cc1	4.3	-17.9%	9.5%	120.6%	6.8%	1.0%
CCCCCCCCCCCCC(=O)N1CCCC[C@H]1CNC(=O)[C@@H](N)CCCCN	.	.	.	.	.	-10.2%[19.4 µM]
O=C(COC(=O)c1ccccc1NCCO)Nc1cccc(S(=O)(=O)NC2=NCCCCC2)c1	-17.7	?	-8.4%[11.6 µM]	39.8µM*	.	?
O=C1C=C(Nc2cccnc2)c2ccccc2C1=O	3.0	31.6µM*	-21.3%	50.1µM*	.	-14.2%

Assay outcomes from PubChem BioAssay.
